Assay results reported in the supplement of paper PMC6089552.
About 300 (9.4%) of roughly 3,200 compounds showed activity. For the sample, actives were picked, then their nearest neighbours and some compounds at random.

System: A673/TR/shEF
Test: cell viability (LOESS-normalised, relative to median of negative controls) (log2 ratio); higher = more viable cells (less compound effect), active = hit call of the paper (over 3 MAD below the median)
Details: treatment time: 72 h
Outline: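 For three days, A673/TR/shEF Ewing sarcoma cells in 384-well plates (1,500 per well) were treated with library compounds at two or more concentrations or with DMSO controls, after doxycycline had been added or withheld 24 h beforehand to induce EWS-FLI1 shRNA knockdown. Viability was read by CellTiter-Glo luminescence on an Envision reader. The data were LOESS-corrected per plate, divided by the median of negative controls and log2-transformed.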

[1] = 0.025 µM, library screen: screen2, EWS-FLI1 expression: high (no doxycycline)
[2] = 0.025 µM, library screen: screen2, EWS-FLI1 expression: low (doxycycline-induced shRNA knockdown)
[3] = 0.103 µM, library screen: screen3, EWS-FLI1 expression: high (no doxycycline)
[4] = 0.103 µM, library screen: screen3, EWS-FLI1 expression: low (doxycycline-induced shRNA knockdown)
[5] = 0.25 µM, library screen: screen1, EWS-FLI1 expression: high (no doxycycline)
[6] = 0.25 µM, library screen: screen1, EWS-FLI1 expression: low (doxycycline-induced shRNA knockdown)
[7] = 0.25 µM, library screen: screen2, EWS-FLI1 expression: high (no doxycycline)
[8] = 0.25 µM, library screen: screen2, EWS-FLI1 expression: low (doxycycline-induced shRNA knockdown)
[9] = 0.308 µM, library screen: screen3, EWS-FLI1 expression: high (no doxycycline)
[10] = 0.308 µM, library screen: screen3, EWS-FLI1 expression: low (doxycycline-induced shRNA knockdown)
[11] = 0.926 µM, library screen: screen3, EWS-FLI1 expression: high (no doxycycline)
[12] = 0.926 µM, library screen: screen3, EWS-FLI1 expression: low (doxycycline-induced shRNA knockdown)
[13] = 2.5 µM, library screen: screen1, EWS-FLI1 expression: high (no doxycycline)
[14] = 2.5 µM, library screen: screen1, EWS-FLI1 expression: low (doxycycline-induced shRNA knockdown)
[15] = 2.5 µM, library screen: screen2, EWS-FLI1 expression: high (no doxycycline)
[16] = 2.5 µM, library screen: screen2, EWS-FLI1 expression: low (doxycycline-induced shRNA knockdown)
[17] = 2.8 µM, library screen: screen3, EWS-FLI1 expression: high (no doxycycline)
[18] = 2.8 µM, library screen: screen3, EWS-FLI1 expression: low (doxycycline-induced shRNA knockdown)
[19] = 8.3 µM, library screen: screen3, EWS-FLI1 expression: high (no doxycycline)
[20] = 8.3 µM, library screen: screen3, EWS-FLI1 expression: low (doxycycline-induced shRNA knockdown)
[21] = 25 µM, library screen: screen2, EWS-FLI1 expression: high (no doxycycline)
[22] = 25 µM, library screen: screen2, EWS-FLI1 expression: low (doxycycline-induced shRNA knockdown)
[23] = 25 µM, library screen: screen3, EWS-FLI1 expression: high (no doxycycline)
[24] = 25 µM, library screen: screen3, EWS-FLI1 expression: low (doxycycline-induced shRNA knockdown)
[25] = 0.025 µM, library screen: screen1, EWS-FLI1 expression: high (no doxycycline)
[26] = 0.025 µM, library screen: screen1, EWS-FLI1 expression: low (doxycycline-induced shRNA knockdown)
[27] = 25 µM, library screen: screen1, EWS-FLI1 expression: high (no doxycycline)
[28] = 25 µM, library screen: screen1, EWS-FLI1 expression: low (doxycycline-induced shRNA knockdown)

Measured: cell viability (log2)

CC[C@@]1(O)C(=O)OCc2c1cc1n(c2=O)Cc2cc3ccccc3nc2-1
active: [3] -1.01 | [5] -2.18 | [6] -0.586 | [7] -2.99 | [8] -0.42 | [9] -2.37 | [10] -0.543 | [11] -3.61 | [12] -0.88 | [13] -1.57 | [14] -0.388 | [15] -3.53 | [16] -0.945 | [17] -4.24 | [18] -1.16 | [19] -4.26 | [20] -1.3 | [21] -4.09 | [22] -1.25 | [23] -4.26 | [24] -2.33
inactive: [1] -0.0654 | [2] 0.049 | [4] -0.0714

C[C@]12CCC(=O)C=C1C=CC1C2CC[C@@]2(C)C1CC[C@@]2(O)CCC(=O)O (stereo not given in full)
inactive: [5] 0.0813 | [6] -0.0168 | [13] 0.15 | [14] -0.00183

N[C@@H](Cc1ccc(N(CCCl)CCCl)cc1)C(=O)O
inactive: [5] 0.0874 | [6] 0.0161 | [7] 0.175 | [8] 0.17 | [13] 0.00755 | [14] 0.0488 | [15] 0.22 | [16] 0.172

Cn1c(CCCC(=O)O)nc2cc(N(CCCl)CCCl)ccc21
inactive: [3] 0.058 | [4] 0.0297 | [9] -0.00941 | [10] 0.026 | [11] -0.00645 | [12] 0.00947 | [17] -0.0453 | [18] -0.00369 | [19] 0.00708 | [20] 0.0974 | [23] -0.0533 | [24] 0.0463

O=C(O)CCCc1ccc(N(CCCl)CCCl)cc1
active: [21] -0.0762
inactive: [1] 0.0942 | [2] 0.0711 | [5] 0.0971 | [6] 0.0808 | [7] 0.12 | [8] 0.0418 | [13] 0.142 | [14] 0.131 | [15] 0.101 | [16] 0.11 | [22] 0.0238

CC(=O)CC1CCCCN1 (stereo not given)
inactive: [5] 0.0906 | [6] -0.00634 | [13] 0.0756 | [14] -0.083

CC(=O)O[C@@H]1CC2C(C)(C)[C@H](O)C=C[C@]2(C)C2CC[C@]3(C)C(=CC(=O)O[C@H]3c3ccoc3)[C@@]21C (stereo not given in full)
inactive: [5] 0.113 | [6] 0.0781 | [13] 0.222 | [14] 0.195

CCc1cccc(CC)c1N(COC)C(=O)CCl
inactive: [5] 0.0413 | [6] -0.00378 | [13] 0.0617 | [14] 0.0338

CC1(C)C(C=C(Cl)Cl)C1C(=O)OC(C#N)c1cccc(Oc2ccccc2)c1 (stereo not given)
active: [27] -0.287 | [28] -0.665
inactive: [25] 0.0827 | [26] 0.0478 | [5] 0.102 | [6] -0.0402 | [13] 0.0354 | [14] -0.0899

CC1(C)[C@H](C(=O)O[C@H](C#N)c2cccc(Oc3ccccc3)c2)[C@@H]1C=C(Br)Br
inactive: [25] 0.0513 | [26] -0.0407 | [5] 0.047 | [6] 0.086 | [13] 0.112 | [14] 0.12 | [27] -0.0163 | [28] 0.0977

CC(C)C(C(=O)OC(C#N)c1cccc(Oc2ccccc2)c1)c1ccc(Cl)cc1 (stereo not given)
inactive: [25] 0.0912 | [26] 0.0926 | [5] 0.0365 | [6] 0.00166 | [13] 0.0694 | [14] 0.0411 | [27] 0.0435 | [28] 0.0476

CC1(C)C(=O)C=C[C@]2(C)C3CC[C@@]4(C)[C@H](c5ccoc5)C[C@H]5O[C@]54C3[C@H](O)CC12 (stereo not given in full)
inactive: [5] 0.0404 | [6] 0.00309 | [13] 0.102 | [14] 0.0462

C[C@H]1C(=O)O[C@@H]2CCN3CC=C(COC(=O)[C@](C)(O)[C@]1(C)O)[C@H]23
inactive: [1] 0.0665 | [2] 0.0541 | [5] 0.00981 | [6] 0.0549 | [7] 0.122 | [8] 0.0363 | [13] 0.0901 | [14] 0.111 | [15] 0.0833 | [16] 0.0416 | [21] 0.0406 | [22] 0.0625

CC1=C(O)C(=O)C=C2C1=CC=C1[C@@]2(C)CC[C@@]2(C)[C@@H]3C[C@](C)(C(=O)O)CC[C@]3(C)CC[C@]12C
inactive: [1] 0.14 | [2] 0.0632 | [5] 0.0936 | [6] 0.0786 | [7] 0.154 | [8] 0.0872 | [14] 0.0632
active: [13] -1.03 | [15] -4.23 | [16] -0.301 | [21] -4.23 | [22] -3.9

COC(=O)[C@]1(C)CC[C@]2(C)CC[C@]3(C)C4=CC=C5C(=CC(=O)C(O)=C5C)[C@]4(C)CC[C@@]3(C)[C@@H]2C1
inactive: [5] -0.0347 | [6] 0.133
active: [13] -2.91 | [14] -3.05

Cc1c(O)c(O)cc2c1CC=C1[C@@]2(C)CC[C@@]2(C)[C@@H]3C[C@](C)(C(=O)O)CC[C@]3(C)CC[C@]12C
inactive: [5] 0.102 | [6] 0.0187 | [13] 0.0348 | [14] 0.22

COC(=O)[C@]1(C)CC[C@]2(C)CC[C@]3(C)C4=CCc5c(cc(O)c(O)c5C)[C@]4(C)CC[C@@]3(C)[C@@H]2C1
inactive: [5] 0.0264 | [6] 0.158
active: [13] -1.44 | [14] -0.357

NCC(CC(=O)O)c1ccc(Cl)cc1 (stereo not given)
inactive: [5] 0.0966 | [6] 0.12 | [7] 0.221 | [8] 0.138 | [13] 0.123 | [14] 0.15 | [15] 0.124 | [16] 0.0836

CCC(N)C(O)c1ccc(O)c(O)c1 (stereo not given)
inactive: [5] 0.161 | [6] 0.0223 | [13] 0.0883 | [14] 0.0282

C[C@]12CC[C@H](O)CC1=CC[C@@H]1[C@@H]2CC[C@]2(C)C(=O)CC[C@@H]12
inactive: [3] -0.0409 | [4] 0.0562 | [5] 0.164 | [6] 0.131 | [7] 0.133 | [8] 0.0866 | [9] 0.0564 | [10] 0.076 | [11] -0.013 | [12] 0.0349 | [13] 0.137 | [14] 0.104 | [15] 0.173 | [16] 0.152 | [17] 0.0481 | [18] 0.0405 | [19] 0.0125 | [20] 0.0569 | [23] -0.0287 | [24] -0.0258

CCC(C)C(=O)O[C@@H]1C[C@@]2(C)[C@H](c3ccoc3)OC(=O)CC23OC2(C)OC14C1(C)[C@@H](CC(=O)OC)C5(C)CC1(O)C(O)([C@@H](OC(C)=O)C43O2)[C@H]5OC(=O)C1(C)OC1C (stereo not given in full)
inactive: [5] 0.0892 | [6] 0.0664 | [13] 0.0941 | [14] 0.178

O=C(O)COc1cc(Cl)c(Cl)cc1Cl
inactive: [5] 0.0712 | [6] 0.0603 | [13] 0.0828 | [14] 0.0118

c1ccc2c3c([nH]c2c1)CNCC3
inactive: [5] 0.101 | [6] 0.0693 | [13] 0.2 | [14] 0.0982

FC(F)(F)c1cccc(N2CCNCC2)c1
inactive: [5] 0.112 | [6] 0.0689 | [13] 0.176 | [14] 0.0985

CN1C2CCC1CC(OC(c1ccccc1)c1ccc(Cl)cc1)C2 (stereo not given)
inactive: [7] 0.142 | [8] 0.124 | [15] 0.232 | [16] 0.111

CC(C)CC(NC(=O)C(Cc1ccccc1)NC(=O)CNC(=O)CNC(=O)C(N)Cc1ccc(O)cc1)C(=O)O (stereo not given)
inactive: [5] 0.0697 | [6] 0.0904 | [13] 0.0902 | [14] 0.179

Cc1c2ccncc2c(C)c2c1[nH]c1ccccc12
inactive: [7] 0.0843 | [8] 0.00884 | [16] -0.00745
active: [15] -0.136

c1ccc2c(c1)[nH]c1cnccc12
inactive: [5] 0.0149 | [6] -0.0111 | [13] 0.101 | [14] 0.0791

Cc1nccc2c1[nH]c1ccccc12
inactive: [5] 0.0742 | [6] 0.0176 | [7] 0.227 | [8] 0.0311 | [13] 0.126 | [14] 0.136 | [15] 0.107 | [16] 0.0839

Cc1ccccc1O
inactive: [5] 0.162 | [6] 0.0964 | [13] 0.189 | [14] 0.175

COC(C)(C)CCCC(C)C/C=C/C(C)=C/C(=O)OC(C)C (stereo not given)
inactive: [5] -0.00169 | [6] 0.0238 | [13] 0.116 | [14] 0.0204

c1ccc2nc(N3CCNCC3)ccc2c1
inactive: [5] 0.0719 | [6] 0.0592 | [7] 0.196 | [8] 0.0365 | [13] 0.0383 | [14] 0.12 | [15] 0.14 | [16] 0.00635

COc1ccccc1N1CCNCC1
inactive: [5] 0.0547 | [6] 0.0205 | [7] 0.228 | [8] 0.0463 | [13] 0.105 | [14] 0.112 | [15] 0.201 | [16] 0.0929

c1ccc2c(N3CCNCC3)cccc2c1
active: [15] -0.803 | [16] -0.746
inactive: [7] 0.144 | [8] -0.113

C[C@]12Cc3cn4c(nc3C=C1CCC1C2CC[C@@]2(C)[C@H]1CC[C@@]2(O)C#N)nc1ccccc14 (stereo not given in full)
inactive: [7] 0.119 | [8] 0.112 | [15] 0.295 | [16] 0.0843
